Bioassay records: PubChem, National Center for Advancing Translational Sciences (NCATS)
Rows were chosen to be rich in hits. Some 3.9% of all compounds tested hit in one or more screens of this group.
VDR inhibitor: blocks the human vitamin D receptor | 400,000 tested, 0.93% active | VDR-SRC2-3 peptide fluorescence polarization, 2 h | AID 504847 | P11473 | Potency, µM, for inactives: max response, negative = inhibition, usual class: inhibitors; note: % is set by controls: 0 for no effect and ±100 for the full control effect
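Compounds are added to VDR with labelled SRC2-3 coactivator peptide and held 2 h at room temperature. Inhibition of the VDR–peptide interaction is then read as a change in fluorescence polarization.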
Tb PFK inh: blocks T. brucei phosphofructokinase; O15648; T. brucei PFK, ADP-Glo luminescence; Potency, µM (doses to about 57.5 µM), without a hit: at the top dose activity, negative = inhibition, most hits filed as inhibitors; 330,000 tested, 0.17% active; AID 485367;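 note: 0% = uninhibited 1x PFK enzyme wells and -100% = no-enzyme wells; nearly all actives have a fitted effect of over 60% in size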
Target sequence (O15648 whole entry, looked up): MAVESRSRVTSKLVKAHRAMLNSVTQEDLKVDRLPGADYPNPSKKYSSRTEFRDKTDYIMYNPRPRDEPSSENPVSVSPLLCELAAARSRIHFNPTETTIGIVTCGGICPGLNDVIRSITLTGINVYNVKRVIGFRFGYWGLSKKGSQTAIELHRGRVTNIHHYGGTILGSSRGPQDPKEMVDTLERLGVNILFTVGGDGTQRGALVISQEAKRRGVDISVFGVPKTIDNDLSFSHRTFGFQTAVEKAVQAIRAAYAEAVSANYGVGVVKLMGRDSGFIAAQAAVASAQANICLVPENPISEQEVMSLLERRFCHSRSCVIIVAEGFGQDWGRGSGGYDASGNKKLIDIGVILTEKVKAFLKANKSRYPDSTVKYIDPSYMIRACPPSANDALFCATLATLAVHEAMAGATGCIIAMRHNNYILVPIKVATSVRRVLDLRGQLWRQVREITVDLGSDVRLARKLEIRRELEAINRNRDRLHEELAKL
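PFK 1.25 nM, F6P 0.5 mM, ATP 0.1 mM, 0.1 M TEA pH 8.0, 5 mM MgCl2, 0.01% Tween20, 0.1% BSA; 45 min RT. ADP-Glo readout. qHTS titration up to 57 uM; curves fitted, compounds curve-classed.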
BRCA1 expr up: BRCA1 expression activation | MCF7-BRCA1-FFLuc reporter, luminescence, 48 h; response scale: scaled: vehicle 0%, 10 µM genistein 100% | Potency, µM (doses to about 46.1 µM), inactives show at the highest dose activation, actives largely listed as activators | 380,000 tested, 1.1% active | AID 624202; note: nearly all actives have a fitted effect of over 80% in size
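Using MCF7 cells harboring a BRCA1 firefly luciferase reporter, plated 2 h before compound pinning, the screen measured luminescence after 48 h incubation. Responses were normalized to DMSO and 10 microM genistein, then fitted for concentration-effect.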
PLK1 PBD inh: blocks phosphopeptide binding to human PLK1 polo-box domain; P53350; Plk1 PBD binding of FITC phosphopeptide, fluorescence polarization; Potency, µM, without a hit: max response, negative = inhibition, usual class: inhibitors; 360,000 tested, 2.8% active; AID 720504; note: series mostly up to about 57 µM; % is set by controls: 0 for no effect and ±100 for the full control effect; nearly all actives have a fitted effect of over 65% in size
Active calls of the source: *; ? = inconclusive; nt = no result given; ! = not confirmed by another sample. Calls come from the whole dose curve; as a rule, active = well fitted curve in the direction sought with a large enough effect; inconclusive = small, poorly fitted or top-dose-only effect, or another doubt; inactive = no such curve, though single readings can be large; an effect the other way counts as inactive or inconclusive. Potency is the fitted concentration of half-maximal effect.

SMILES | VDR inhibitor | Tb PFK inh | BRCA1 expr up | PLK1 PBD inh
CC(C)n1nnnc1C1c2ccccc2C(=O)N1Cc1ccco1 (stereo not given) | nt | nt | 14.2% | 0.9%
Cc1cc(NC(=O)c2ccc3sc([C@@H]4O[C@H](CO)[C@H](O)[C@H](O)[C@H]4O)nc3c2)n(C)n1 | nt | nt | 4.6% | -9.5%
Cc1cccc2c1OCC/C2=N\NC(=O)COc1ccccc1 | 13.0% | 0.1% | 11.2µM* | 3.2%
COc1ccc(N2CCN(C(c3ccc(F)cc3)c3sc4nc(-c5ccco5)nn4c3O)CC2)cc1 (stereo not given) | -4.8% | nt | nt | nt
O=C(O)c1cocc1C(=O)O | nt | nt | 11.3% | -6.2%
COCCn1c(=O)c(-c2cc(F)cc(F)c2)nc2cnc(Oc3cccc(Cl)c3)nc21 | 7.9% | nt | nt | nt
CCOC(=O)Oc1ccc(/C=C2\N=C(C)OC2=O)cc1 | 20µM* | -3.3% | 14.2% | -27.5%
CC(=O)N[C@@H](CSC/C=C(\C)CC/C=C(\C)CC/C=C(\C)CCC=C(C)C)C(=O)O | 35.5µM*! | nt | nt | nt
N/C(=N\OC(=O)COc1ccc(Cl)cc1Cl)c1ccncc1 | -17.4% | -1.9% | 1.12µM* | -2.7%
Cc1cccc(-n2cc(CN3CCCN(C=O)CC3)c(-c3cccc(F)c3)n2)c1 | 8.2% | -8.6% | 28.8% | 1.6%
Cc1cc(NC(=O)c2ccc(NC(=O)C3CCCO3)cc2)ccc1Br (stereo not given) | -7.1% | -14.2% | 1.12µM* | 0.4%
COc1ccc(NC(=S)Nc2ccc3nsnc3c2)cc1 | 89.1µM* | -1.8% | 9.5% | 13.4µM*
O=C(C1CC=CCC1)N1CCCCCC1 (stereo not given) | nt | nt | 4.9% | -9.7%
O=NN(Cc1cccnc1)C(=O)NC1CCCCC1 | nt | nt | 6.5% | 26.7µM*
O=c1oc2c3c4c(cc2s1)CCCN4CCC3 | 79.4µM* | ? | -2.6% | 26.7µM*
CCOC(=O)C1=CCN(S(=O)(=O)c2ccc(F)cc2)C1c1ccc(Cl)c(Cl)c1 (stereo not given) | nt | nt | nt | -19.1%
O=C(CSc1nccn1-c1ccccc1)Nc1nc2ccccc2s1 | -1.9% | nt | 11.2µM* | nt
O=C(NCCSCc1ccco1)c1ccc(=O)[nH]c1 | -13.9% | 1.7% | -4.6% | -3.5%
Cc1ccc2nc(NC(=O)CN3CCOCC3)sc2c1 | -21.9% | 4.8% | 3.55µM* | -7.8%
Cc1ccc(C(=O)O/N=C(\N)c2cccc([N+](=O)[O-])c2)cc1 | -3.1% | 1.0% | 3.16µM* | -3.9%
CC(=O)Oc1ccc2c(c1)Oc1cc(OC(C)=O)ccc1C21OC(=O)c2ccccc21 | -12.2% | 5.2% | -12.6% | 6.7µM*
CCCC1(C)C(C#N)(C#N)C1(C#N)C#N | 10µM* | nt | nt | nt
O=C(Nc1ccc(S(=O)(=O)Nc2nccs2)cc1)c1cc(-c2ccccc2Cl)nc2ccccc12 | -1.7% | -2.0% | -41.2% | 29.9µM*
Cc1cccc(C(=O)NCC(c2ccc3c(c2)OCO3)N2CCN(c3ccccc3F)CC2)c1 (stereo not given) | 0.8% | nt | nt | nt
COc1ccc(Br)cc1CNC(=O)c1nn(-c2ccc(C)cc2)c(=O)c2c1c1ccccc1n2C | -8.2% | nt | nt | nt
SMILES | VDR inhibitor | Tb PFK inh | BRCA1 expr up | PLK1 PBD inh
CC(=O)Nc1cc(C(=O)NCc2ccc(F)cc2)ccc1Sc1ccc(C)cc1 | 7.6% | nt | nt | nt
CCOC(=O)c1c(NC(=O)c2cc(-c3ccc(Br)cc3)on2)sc(C)c1C | 79.4µM* | nt | nt | nt
CCN(CC)c1ccc(CNc2nc3ccccc3n2C(C)C)cc1 | -22.1% | -2.1% | -6.8% | 18.9µM*
Cc1nc2cnccc2n1C | 1.8% | 1.4% | 9.8% | -6.5%
COc1ccc(-c2csc(NNC3=NCCCCC3)n2)cc1 | ? | ? | 0.5% | 6.7µM*
C#CCN(C(=O)C1CCC(=O)N(CCc2cccc(F)c2)C1)C1CCCCC1 (stereo not given) | nt | nt | 82.0% | -4.7%
CCOC(=O)Cn1c(=O)oc2cc(S(=O)(=O)NCc3ccc(F)cc3)ccc21 | 7.9% | nt | nt | nt
N#CC1=C(N)NC(=S)C(C(N)=O)C1c1ccc(Cl)cc1Cl (stereo not given) | 22.4µM* | -1.6% | -54.1% | 18.9µM*
O=C(Nc1nccs1)c1ccc2c(c1)OCO2 | 13.3% | 1.8% | 8.91µM* | 2.1%
CCN(CC)c1ccc(/C=C/C2=C3C=CC=CC3NC=C2)cc1 (stereo not given) | nt | nt | 50.0% | nt
COc1cc(/C=C2\C(=O)N(c3cccc(C(=O)O)c3)N=C2C)ccc1OCc1ccccc1 | nt | nt | 7.08µM* | 1.06µM*
COc1ccccc1CCNC(=O)C1CCC(=O)N(Cc2cccc(F)c2)C1 (stereo not given) | -18.7% | 0.3% | ? | 29.9µM*
O=C(Nc1cccc(Cl)c1)O/N=C\c1ccncc1 | 4.9% | -10.7% | 2.9% | 9.47µM*
CSc1nc(O)c(C(c2ccc(O)cc2)c2c(O)nc(SC)[nH]c2=O)c(=O)[nH]1 | ? | 0.7% | -4.2% | ?
Fc1ccc2c(c1)c1n[nH]c(=S)nc1n2CCc1ccccc1 | ? | -10.9% | -22.2% | 21.2µM*
Nc1ccc(-c2c3ccc(=O)cc-3oc3cc(O)ccc23)cc1C(=O)O | 0.2% | 1.3% | -11.6% | 13.4µM*
O=C(Cc1ccccc1)c1ccc2c(c1)OCCO2 | -11.4% | -3.7% | ? | 2.1%
COc1ccc(CCNC(=O)C2CCCN(c3nc4c(C)cc(C)cc4s3)C2)cc1OC (stereo not given) | -5.9% | nt | nt | nt
Cc1noc(C)c1C(=O)N1CCC2(CC1)CN(c1ncccn1)C2 | 0.7% | nt | nt | nt
O=C(CSc1cn(Cc2ccccc2)c2ccccc12)N1CCOCC1 | 9.1% | -3.9% | 7.94µM* | -2.5%
Cc1nn(-c2cccc(Cl)c2)c2c1C(c1ccncc1)C(C#N)=C(N)O2 (stereo not given) | ? | -1.5% | -2.8% | ?
O=C(CSc1nnc(CNC(=O)c2cccc(F)c2)n1-c1ccccc1)Nc1ccccc1F | -2.8% | nt | nt | nt
CCOC(=O)c1cnc2ccc(OCC)cc2c1NCc1ccccc1 | -18.1% | 1.1% | -64.7% | -4.3%
COc1ccc(Nc2nc(-c3ccc4c(c3)NC(=O)CO4)cs2)cc1 | -12.3% | 1.2% | 6.8% | ?
O=C(Nc1ccc2nc(SCC(=O)N3CCCC3)sc2c1)c1ccccc1F | 0.5% | nt | nt | nt
SMILES | VDR inhibitor | Tb PFK inh | BRCA1 expr up | PLK1 PBD inh
CC(C)Sc1nc2c(c(=O)[nH]c(=O)n2C)n1CC(O)COc1ccccc1 (stereo not given) | 3.4% | 0.9% | -7.1% | 23.8µM*
C/C(=N\NC(=O)c1ccc(N2CCCC2=O)cc1)c1ccccc1 | -14.4% | 2.2% | 26.5% | 1.8%
C=CC(=O)c1ccc(CCCCCC)cc1 | 39.8µM* | nt | nt | nt
Cc1cccc(CS(=O)(=O)Cc2ccc(C(=O)NCc3ccc(Cl)cc3)o2)c1 | 11.8% | nt | nt | nt
COc1ccc(C(=O)CCN2CCc3cc(OC)c(OC)cc3C2)cc1 | ? | -10.4% | -20.2% | 26.7µM*
CC1=C(C(=O)N(C(C)C)C(C)C)CC(CC(=O)NCCc2ccccn2)C(=O)N1Cc1ccccc1 (stereo not given) | nt | nt | 2.0% | 6.7%
CCOC(=O)c1c(-c2ccc(C)cc2)csc1NC(=O)C1CCCO1 (stereo not given) | 6.3% | 0.0% | -16.9% | 4.7%
